The structures appear in SMILES notation. About 2,700 (4%) of roughly 68,000 compounds showed an effect of 50% or more. The sample holds strong results, similar compounds and a random draw of the others, so the mix is not that of the screen.

For the experiment, the system named is Plasmodium berghei. Put plainly: Screen against P. berghei liver stage (PbLuc), transformed with Luciferase, at 2uM. As to conditions: tested at 2 uM. The class given is functional, HepG2.
Turning to `CC(C)c1nccn1CCCNC(=O)c1ccc(-c2cncnc2)nc1`, the INHIBITION came to 27.84%.
Turning to `CN(CC(C)(CO)CO)C(=O)Nc1cc(Cl)cc(Cl)c1`, the INHIBITION is recorded as -1.72%.
Then `Cc1nc(N2CCC(O)(c3ccc(F)cc3)CC2)c2c(C)nn(C)c2n1`, with 15.92%.
Then `CCOc1nnc(CN2CCCC(c3nc4ccccc4[nH]3)C2)s1` (stereo not drawn), with 53.63%; and `CSC(C)(C)CNC(=O)NCc1cccc(-n2ccnc2)c1`, with -27.12%.
As to `COc1cccc(NC(=O)NCC(Cc2cnn(C)c2)C(N)=O)c1` (stereo not drawn), the INHIBITION is reported as 55.25%.
Then `O=C(c1ccccc1)N1CCCC2(CCN2Cc2cccc(F)c2)C1` (stereo not drawn), with 29.03%; and `Cc1nc(N)ncc1C(=O)N1CCCC1(C)C(=O)N(C)C` (stereo not drawn), with 50.17%; and `CCc1ccc(C(=O)O)cc1S(=O)(=O)N(C)c1cccc(C)c1`, with -2.2%.
Then `CC(=O)N1CCN(C(=O)CNc2cccc(OC(F)F)c2C)CC1`, with 17.61%.
Then `COCC(C)(O)CNC(=O)c1cc(-c2cc(OC)ccc2OC)nn1C` (stereo not drawn), with 10.91%; and `CCN1CCN(CC(C)(O)c2cccc(C(F)(F)F)c2)CC1` (stereo not drawn), with 69.41%; and `CCCN1CCN(C(=O)c2cccc(C)n2)[C@H]2CS(=O)(=O)C[C@H]21`, with 6.84%.
For the molecule `NC(=O)CN1CCCC1c1ccccc1Br` (stereo not drawn), the INHIBITION amounted to -43.18%.
With `Cc1ccc(C)c(CC(=O)NC2CCCS(=O)(=O)C2)c1` (stereo not drawn) the figure was 57.75%; with `O=C(CN1CC(c2nc(-c3ccco3)no2)C1)NCc1ccc(F)cc1`, 25.69%; with `CN(C)c1cc(C2CCCN(S(=O)(=O)c3cn(C)cn3)C2)ccn1` (stereo not drawn), 36.15%.
With `COc1cccc2c1OCC(C(=O)NCCCn1nc(C)c(Cl)c1C)C2` (stereo not drawn), the INHIBITION stood at 50.59%.
Then `CC(CN1CCOCC1)NC(=O)N1CCCC1` (stereo not drawn), with 34.93%; and `Cc1cnc2[nH]c(C(F)(F)F)c(CN3CCCC(CO)C3)c2c1` (stereo not drawn), with 18.87%.
With `O=C(Nc1cccnc1)[C@H]1C[C@H]2OCC[C@H]2N(Cc2ccc(F)cc2)C1` the figure was 26.62%; with `Cc1cc(C)n(CC2CCCN2C(=O)c2ccc3c(c2)OCCO3)n1` (stereo not drawn), 4.07%; with `CSCC(C)(O)CNS(=O)(=O)c1cccc(C)c1` (stereo not drawn), 9.27%.
As for `COCCN(C)C(C(=O)O)c1ccc2ccccc2c1` (stereo not drawn), the INHIBITION is given as 10.75%.
Then `c1ccc(C2CCCN2Cc2nnnn2C2CC2)cc1` (stereo not drawn), with 7.74%.
With `CC(C)N1CCC(CC(=O)N2CCC(C(O)c3nccn3C)CC2)CC1` (stereo not drawn) the figure was 15.11%; with `CC1=N[C@@]2(CC[C@@H]3CN(CC(=O)N(C)C)C[C@@H]32)C(=O)N1CC1CC1`, -25.29%.
With `CS(=O)(=O)NC[C@]12COC[C@H]1CN(CC1CCCC1)C2` the figure was 13.65%; with `O=C(COC[C@@]12CCC[C@@H]1CN(C1CCC1)C2)N1CCCC1`, 51.27%; with `Cn1ccnc1CN1CCOC(Cn2cccn2)C1` (stereo not drawn), 7.01%.
As for `Cc1nc(C)n(C2CCCN(C(=O)c3ccc4c(c3)COC4)C2)n1` (stereo not drawn), the INHIBITION is recorded as 2.08%.
Then `N[C@H]1CN(C(=O)c2ccccc2OCc2ccccc2)C[C@@H]1C1CC1`, with 13.86%; and `Cn1cc(Cl)cc1C(=O)N1CCCN(Cc2ccccc2)CC1`, with -7.88%; and `CCc1nc(C(=O)N2CCN(CC)CC2)nn1-c1ccccc1Cl`, with 13.24%.
Then `Cc1cc(N(C)C)nc(N2CC(n3cccn3)C2)n1`, with 35.46%; and `CC1CCCN(CCNC(=O)c2scnc2Cl)C1` (stereo not drawn), with 78.42%.
With `CNC(=O)c1cc2c(nc1NCC(C)C)CCN(C)CC2` the figure was 20.21%.
Regarding `O=C(c1ccc2c(c1)OCCCO2)N1CCCC(n2ccnc2)C1` (stereo not drawn), the INHIBITION came out at 11.95%.
Then `CCCc1nc(CN2CCN(C(C)c3nc(C4CC4)no3)CC2)no1` (stereo not drawn), with 50.18%.
With `Cc1ccc(C)c(C(=O)Nc2ccc(OC3CCN(C)CC3)cc2)c1` the figure was 29.71%; with `CCn1cc(-c2nn3c(C(F)(F)F)nnc3s2)cn1`, -21.49%.
With `COc1cccc(CN2CCCC3(CCN(C(=O)N4CCCC4)C3)C2)c1` (stereo not drawn) the figure was 50.17%; with `Cn1cc(CN2CCc3nc4sccc4c(=O)n3CC2)cn1`, 35.7%; with `COc1cc2[nH]c(=O)c(CN3CCCC3C)cc2c(OC)c1OC` (stereo not drawn), -5.51%.
As to `O=C(NCc1nnc2n1CCC2)N(Cc1ccco1)C1CC1`, the INHIBITION is given as 17.52%.
On to `N#Cc1cn(C2CC2)c(=O)n(CC(O)c2ccc(Cl)cc2)c1=O` (stereo not drawn), for which the INHIBITION is given as 28.33%.
Then `Cc1ccc(Sc2nccn(C)c2=O)cc1`, with -2.44%.
With `CCOCCN1CCN(Cc2cccc(C(=O)N(C)C)c2)CC1C` (stereo not drawn) the figure was 30.29%.
With `CN(CC1CCCCO1)S(=O)(=O)c1cccc(C(=O)N2CCOCC2)c1` (stereo not drawn) the figure was -40.47%; with `CCOc1ccccc1C(CC(=O)Nc1ccccc1)NC(C)=O` (stereo not drawn), 23.45%; with `CCN(C)S(=O)(=O)N(CC)Cc1cccc(-c2ccncc2)c1`, 21.24%.
As for `COc1ccc(CC(=O)N2CCCC(n3nc(C)cc3C)C2)cc1F` (stereo not drawn), the INHIBITION was 6.3%.
With `CC1N(C)C(=O)COC12CCN(C(=O)CCc1ccccc1)CC2` (stereo not drawn), the INHIBITION was found to be 65.38%.

Source of the values: ChEMBL document CHEMBL4513216, “Probing the Open Global Health Chemical Diversity Library for Multistage-Active Starting Points for Next-Generation Antimalarials” (ACS Infect Dis, 2020).
